Results as given in ChEMBL document CHEMBL4513216, “Probing the Open Global Health Chemical Diversity Library for Multistage-Active Starting Points for Next-Generation Antimalarials” (ACS Infect Dis, 2020).
The whole screen tested about 69,000 compounds, of which about 8,600 (12%) showed an effect of 50% or more. This is one part of a sample in which strong results are shown more often than they occur.

Each molecule was assayed on Plasmodium berghei (assay: Screen against P. berghei liver stage (PbLuc), transformed with Luciferase, at 10uM). Conditions: tested at 10 uM.
Assay type: functional, HepG2

Structure (SMILES)	INHIBITION
CCn1ccc(NC(=O)CN2C(=O)CC(C)(C)c3ccccc32)n1	-34.9%
Cc1c(S(=O)(=O)NCC(C)Cn2cc(Cl)cn2)cnn1C (centres undefined)	35.8%
CCCN1CCC(Cc2noc(-c3cc4cccnc4nc3C)n2)CC1	12.9%
Cc1c(C(C)NC(=O)C2CCCCC2)cnn1C (centres undefined)	8.12%
CC(c1cc(F)ccc1F)N(C)C(=O)NCc1ccnc(N(C)C)c1 (centres undefined)	21.6%
CN(C)CC1CN(Cc2coc(-c3cccs3)n2)CCO1 (centres undefined)	32.8%
COc1cc(C(=O)N2CCCS2(=O)=O)cc(Cl)c1OC	21.1%
CC1CCN(S(=O)(=O)N2CCc3sccc3C2)CC1	19.7%
CCN1CCc2c(cccc2NC(=O)CN(C)C2CCSC2)C1 (centres undefined)	34.1%
CC(=O)N1N=C(c2ccco2)OC1C(=O)N(CC(C)C)CC(C)C (centres undefined)	-33%
CC1=CCN(S(=O)(=O)c2cccc(C(=O)N3CCCN(C)CC3)c2)CC1	14%
COc1cc(C(=O)N(CCC#N)Cc2ccccn2)ccc1C	29.4%
CCc1ncc2c(n1)CN(c1nnc(C)c(C)c1C#N)CC2	-28.7%
CSc1cccc(CN(C)C(=O)c2cccc(C3CCCNC3)c2)c1 (centres undefined)	60.4%
FC(F)(F)CCc1ccnc(NCc2csc(N3CCOCC3)n2)n1	69%
COCCOC(=O)N1CCn2nc(CN(C)Cc3nccs3)cc2C1	36.7%
CC(C)NC(=O)NC[C@H]1OC[C@@H](NCc2ccc(S(C)(=O)=O)cc2)[C@@H]1O	49.5%
COc1ccccc1CNC(Cc1cccs1)c1nc(C)cs1 (centres undefined)	47.2%
CN1CCCC(c2nccnc2-c2cccc(Cl)c2)C1 (centres undefined)	11.575%
Cc1noc(CS(=O)(=O)C(C)C(=O)N(C)c2ccccc2)n1 (centres undefined)	50.8%
CC(=O)c1ccc(S(=O)(=O)Nc2cnn(C3CCOCC3)c2)cc1	-24.1%
Cn1c(CN2CCCC2)nnc1C1CCCN(C(=O)C2CCOCC2)C1 (centres undefined)	70.1%
Cc1cc(=O)[nH]c(-n2nc(C)c(CCC(=O)NCC(C)C)c2C)n1	11.3%

Structure (SMILES)	INHIBITION
CC(=O)c1ccc(C(=O)N2C[C@H]3CC[C@@H](C2)N(CC2CCC2)C3)s1	-92.2%
COCC(=O)N1C[C@H](N(C)Cc2cncnc2)[C@H]2OCCC[C@H]21	64.7%
COc1ccc(CN2CCOC3(CCCN(c4cnccn4)C3)C2)cc1 (centres undefined)	44.2%
O=C(c1ccc(Br)o1)N1CCCC(n2cncn2)C1 (centres undefined)	11.8%
NC(=O)C1(CCCc2ccccn2)CCCN(Cc2ccncc2)C1 (centres undefined)	54.5%
CC(=O)N1C[C@H](NC(=O)c2cscn2)[C@@H]2OCCC[C@@H]21	42.6%
CN1C[C@@H]2COC[C@]2(C(=O)NCc2cccs2)C1	4.02%
Cn1cc(CN2C[C@H]3CCC[C@@H](CNc4nccn4C)[C@H]3C2)cn1	23.1%
O=C(Nc1ccc(F)cc1)N1C[C@@H]2C[C@H](C(=O)N3CCOCC3)[C@H](C1)O2	1.58%
O=C(O)CNc1cc(-c2nccnc2N2CCCC2)c2cc[nH]c2n1	51.8%
O=c1c(NCCNCCO)c(N2CCN(Cc3ccccc3)CC2)c1=O	28.3%
CCN(Cc1cccc2c1OCO2)CC1CCCO1 (centres undefined)	50.5%
O=C1COC2(CCN(c3ccccn3)CC2)CN1	-23.3%
COc1ccccc1CN1CC[C@]2(C[C@H](OC)CO2)C1	-29.2%
c1cncc(-n2cnnc2CC2CCNCC2)c1	8.08%
CSc1[nH]nc(NC(=O)c2ccccc2)c1C#N	23.1%
CCc1ccc2c(C3CN(S(C)(=O)=O)C3)ncn2c1	40.8%
Cc1nc(CN(Cc2ccc3c(c2)OCCO3)C2CCCC2)no1	-31.8%
Cc1nc(-c2ccc(S(=O)(=O)N3CCOCC3)cc2)co1	14.8%
Cc1cccn2c(=O)cc(OC(=O)c3ccc(OC(C)C)cc3)nc12	-5.59%
O=C(O)CCn1ccc2cc(Br)ccc21	24.7%
Cc1ccc(C(=O)N2CCC3(CC2)CCN(CCN(C)C)C3=O)cn1	28.2%
CN(C(=O)c1ccn(C)n1)[C@@H]1CCC[C@@H](Oc2ccccc2)[C@@H]1O	35.2%

Structure (SMILES)	INHIBITION
Cc1ccc(C(=O)N2CCC3(CC2)COCCN(S(C)(=O)=O)C3)cc1C	-4.88%
Cc1cc(C2CCCCN2C(=O)c2cccn2C)nc2nccn12 (centres undefined)	18.3%
Cc1ccccc1-c1cncc(C2CCN(C3CCOCC3)CC2)n1	64.1%
CCN1CC(CN(C)c2cc(C)nc(N)n2)Oc2ccccc21 (centres undefined)	82.4%
CNCCCNc1nc(C2CCCC2)nc2c1cnn2C	37.1%
CCOCc1cccc(S(=O)(=O)Nc2ccn(CC)n2)c1	18.4%
CNC(=O)c1ccnc(CC2COc3c(cccc3OC)C2)c1 (centres undefined)	-9.54%
O=C(CC1CC1)N1CC[C@H]2[C@@H]1CCC(=O)N2Cc1ccncc1	29%
CCN(CCO)Cc1ccc(Br)c2cccnc12	7.07%
CN1CCCN(C(=O)c2nc3c(n2C)CCN(c2ncccn2)C3)CC1	55.6%
CC(C)c1cc(CN2CCC(N)CC2)no1	76.8%
COCCN1C[C@@H]2CC[C@H]1CN(C(=O)CCn1cc(Cl)cn1)C2	26.6%
O=S1(=O)NC2(CCCN(Cc3ccc(F)cc3)C2)COc2ccccc21 (centres undefined)	0.207%
CC(C)CNC(=O)CNC(=O)Nc1cccc(Cl)c1-n1cccn1	-29.2%
COc1cccc(-c2ccc(CNC(=O)c3ccc(=O)n(C)c3)cc2)c1	72.3%
CC1CN(C)CCN1C(=O)c1ccc(-n2cnnc2)cc1 (centres undefined)	66.1%
COCCN1CCN(C)C2(CCN(C(=O)c3ccnnc3)CC2)C1=O	39.4%
CCc1nnc(CN2CCN(CC(O)c3ccccc3)CC2)o1 (centres undefined)	-12.2%
COCC1CN(C(=O)Cc2cccs2)Cc2c1cnn2C (centres undefined)	66%
CC(=O)Nc1ccc(SCC(O)COCc2ccco2)cc1 (centres undefined)	26.9%
O=C(NCCc1coc(-c2ccc(F)cc2)n1)NCC1CCOC1 (centres undefined)	13.8%
Cc1cc(CNc2cncc(C(=O)N(C)C)n2)c2[nH]c(C)c(C)c2c1	29.7%
COc1cc(N2C[C@H]3CN(C(=O)c4cccnc4)C[C@H]3C2)ncn1	0.164%
